The full list was thinned out, with hits kept by preference.
Dicer processing = inhibitors of Dicer pre-microRNA processing, primary screen, biochemical, cat-ELCCA, chemiluminescence | cat-ELCCA pre-miR-21 Dicer processing; stronger effect = higher value | z-score at 25 µM | 47,000 compounds, 6% hits | AID 1347074, 2019; in the data active = z-score above about 3, passing the limit was not always enough;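 note: plate controls were vehicle for no effect and no enzyme for full effect; higher signal means more uncleaved substrate so more Dicer inhibition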
Starred values were filed as active, the others as inactive.

SMILES	Dicer processing
Cc1ccc(S(=O)(=O)NC(C)c2ccccc2)cc1-c1nnc2c3ccccc3c(C)nn12 (centres undefined)	0.34
Cc1nc2ccccn2c1-c1csc(Nc2ccc(S(N)(=O)=O)cc2)n1	4.3*
COc1ccccc1C(=O)Oc1ccc2oc(=O)sc2c1	2.2
CC(C)n1cnc2cc(NCc3ccco3)ccc21	-0.27
COc1ccc(O)c(C2=NN3C(C2)c2cccc(OC)c2OC3c2cccs2)c1 (centres undefined)	3.5*
Cn1c(-c2ccccc2)cnc1NCc1ccccc1O	1.9
CC(=O)NCc1ccccc1S(=O)c1ccccc1C(=O)O (centres undefined)	-1.2
CCOC(=O)NC(=O)C(=CNc1sc(C)c(C)c1C(=O)OCC)C(=O)NC(=O)OCC	-0.22
CCSc1nnc2c(n1)OC(c1ccc(N(C)C)cc1)Nc1ccccc1-2 (centres undefined)	1.4
O=C(O)c1ccc(S(=O)(=O)Nc2ccc3oc(=O)sc3c2)cc1	1.1
O=C1c2oc3ccc(F)cc3c(=O)c2C(c2cccc(O)c2)N1Cc1ccc(F)cc1 (centres undefined)	-1.2
Cc1cccc(C)c1Nc1nc2c(C)cc(C)c(C)c2s1	4.2*
C=CCOc1c(Cl)cc(C2C(C#N)=C(N)Oc3cc(O)ccc32)cc1OC (centres undefined)	-0.24
CN(C)c1ccc(/C=C(\C#N)c2ccc([N+](=O)[O-])cc2)cc1[N+](=O)[O-]	-0.29
CCCCn1c(Oc2ccc(F)cc2)nc2c1c(=O)n(C)c(=O)n2C	2.7
O=C(O)CN1C(=O)Nc2ccc(Br)cc2C1c1ccccc1 (centres undefined)	-0.49
COC(=O)c1c(-c2c(Cl)cccc2Cl)noc1NC(=O)NN(C)C	1
CCn1cc(C(=O)O)c(=O)c2cc(F)c(N3CCNCC3)cc21	-0.24
COc1ccc(CCNc2ccc(C(F)(F)F)cc2N)cc1OC	-0.16
Cc1ccc(C(=O)CSc2nc(C)cc(=O)[nH]2)cc1	4.6*
CCc1ccccc1CSc1n[nH]c(=O)n1C(C)c1ccccc1 (centres undefined)	-1.7
CCCCCCCCCCCCCCCCCCN(CCCCCCCCCCCCCCCCCC)CCCN(CCO)CCO	-1.8
CCOC(=O)N1CCc2ccccc21	1.7
Oc1c(-c2nc(-c3ccc(Cl)cc3Cl)cs2)sc2ccccc12	-1.4
O=C(COc1ccc2ccccc2c1)NS(=O)(=O)c1ccccc1	0.35
SMILES	Dicer processing
CN(C)c1ccc([N+](=O)[O-])c(N(C)C)c1C#N	1.4
CC1CCCN(S(=O)(=O)c2ccc(N3CCOCC3)nc2)C1 (centres undefined)	-1.1
C=CCOC(=O)C1=C(C)NC2=C(C(=O)CCC2)C1c1ccc(CC)cc1 (centres undefined)	0.64
O=C1Nc2ccc(I)cc2/C1=C/c1cc(Br)c(O)c(Br)c1	4.5*
CCOC(=O)c1cnc2cc(C3CC3)[nH]n2c1=O	-1.2
O=C(C1Cc2ccccc2C1)N1CCOCC1	7.3*
Oc1ccc(Cl)cc1C(c1c[nH]c2ccccc12)c1c[nH]c2ccccc12	4.3*
Cn1c(-c2ccc(Cl)cc2)cnc1NCc1ccc(F)cc1	2.6
O=S(=O)(NCc1cc(F)cc2c1OCOC2)c1cc(S(=O)(=O)c2ccccc2)cs1	-1.5
Cc1ncc(S(=O)(=O)Cc2cccs2)c(N)n1	5.2*
CC(=O)c1ccc(NC(=O)CN2CCN(CC(=O)Nc3ccc(C(C)=O)cc3)CC2)cc1	1.6
COc1ccc(Br)c(C(=O)c2nnn3c2nc(N)c2c(Cl)cccc23)c1	-0.53
CCOC(=O)c1c(C)c(C#N)c(NC(=O)c2ccccc2)n1-c1ccccc1	-1.4
O=c1[nH]cnc2c1cnn2-c1ccc(F)cc1	1.3
CCCCOc1ccc(-c2nnc(N)s2)cc1	2.7
CC1=C(C(=O)OC2CCCCC2)C(c2ccccn2)C2=C(CC(c3ccccc3)CC2=O)N1 (centres undefined)	0.33
COc1ccc(OC2C(=O)N(CCc3ccc(F)cc3)C2c2ccc3c(c2)OCO3)cc1 (centres undefined)	3.3*
O=C(O)c1ccc(N2Cc3ccccc3C2)cc1	-1.5
CCOC(=O)NC(=S)Nc1ccsc1C(=O)OC	-0.36
CCOC(=O)Cn1nc2n(c1=O)-c1ccccc1SC2	-0.85
O=C(Nc1ccc(Cl)cc1)N1CCOC1c1cccs1 (centres undefined)	4.2*
O=C(CSc1nc2ccccc2nc1N1CCOCC1)NCC1CCCO1 (centres undefined)	3*
S=c1[nH]nc(Cn2nnc3ccccc32)o1	-1.4
S=C(NNC(=S)Nc1ccccc1)Nc1ccccc1	14*
c1ccc(-c2cn3c4ccccc4n(CCN4CCOCC4)c3n2)cc1	4.1*
SMILES	Dicer processing
COC(=O)C1=C(C)NC2=C(C(=O)CCC2)C1c1cccc(Br)c1 (centres undefined)	-0.4
Fc1ccc(CNC(=S)NC(Cc2ccccc2)c2ccccc2)cc1 (centres undefined)	1.2
C=C(C)c1cccc(C(C)(C)NC(=O)N2CCN(c3ccccn3)CC2)c1	1.4
COc1ccc(NC(=O)Cn2cnc([N+](=O)[O-])n2)c(OC)c1	-0.56
Cc1cc(NS(=O)(=O)c2ccc(NS(=O)(=O)c3cc(Cl)c(Cl)cc3Cl)cc2)no1	0.43
NS(=O)(=O)c1cccc(NC(=O)Nc2cccs2)c1	-4
O=C(Oc1cccc2cccnc12)c1ccccc1	-0.08
COc1ccc(C2=NN3C(C2)c2ccccc2OC3c2ccncc2)cc1OC (centres undefined)	1.2
Cc1ccc(-c2cc3nc(C)c(-c4ccccc4)c(N)n3n2)cc1	0.66
CCCCc1c(C)nc2ccccc2c1SCCC(=O)O	3.7*
Nc1ccc2oc(-c3ccc(F)cc3)nc2c1	3.7*
O=S(=O)(Nc1ccc2oc(-c3ccccc3F)nc2c1)c1ccccc1	-0.51
CCn1cc(C(=O)O)c(=O)c2cc(F)c(N3CCN(C)CC3)cc21	3
O=C(O)CSc1nnc2c3ccccc3n(Cc3ccccc3)c2n1	1.2
CCc1ccc(-c2csc(NC3OC(=O)c4ccccc43)n2)cc1 (centres undefined)	-0.13
CC1CCc2c(sc3nnn(CC(=O)OCc4ccccc4)c(=O)c23)C1 (centres undefined)	0.76
CC1=C(C(=O)OCC(C)C)C(c2ccccc2)C2=C(CC(c3ccccc3)CC2=O)N1 (centres undefined)	3.6*
CC(C)(C)Sc1ccc(C(=O)N(Cc2ccc3c(c2)OCO3)c2ccc(F)cc2)cc1[N+](=O)[O-]	-1.1
COc1ccc(N=Nc2c(C)[nH]n(-c3ccccc3)c2=O)cc1	1.6
O=C1c2cccc3c(Sc4ccccc4)ccc(c23)C(=O)N1NCCO	3.2*
COc1ccc(OC)c(S(=O)(=O)N2CCc3cc(OC)c(OC)cc3C2C)c1 (centres undefined)	0.09
Cc1nc(C)c(-c2csc(Nc3ccc(O)cc3C)n2)s1	1.1
